# Test results as given in PubChem BioAssay AID372 (MTDP, 2006).
# Out of some 100,000 compounds screened, about 770 (0.77%) were called active. No stated cut-off is given here; in the data, active means inhibition above about 50%; inactive means the rest. For the sample, actives were picked, then their nearest neighbours and some compounds at random.
# Target: Gag-Pol polyprotein (Human immunodeficiency virus type 1 group M subtype B (isolate HXB2)) (UniProt P04585)
# Test: RNase H inhibition, HIV 1 Gag Pol polyprotein, FRET biochemical assay, screening (AID 372)
# Settings: HIV-1 RT RNase H, FRET RNA/DNA substrate fluorescence; at 10 µM; active compounds read high
row,Compound,inhibition
1,O=C1NC(=S)N(c2ccc(Cl)cc2)C(=O)/C1=C\c1ccc(Cl)s1,8% (inactive)
2,COc1ccc(N2C(=O)c3cccc4c([N+](=O)[O-])ccc(c34)C2=O)cc1,16% (inactive)
3,C=CCOC(=O)C1=C(C)N(CC)C(=O)NC1c1ccc(Br)cc1 (stereo not drawn),4% (inactive)
4,CCOc1ccccc1NC(=O)CCCN1C(=O)/C(=C/c2ccc(C)cc2)SC1=S,27% (inactive)
5,Cc1ccc(S(=O)(=O)Oc2ccc(/C=C3\SC(=S)NC3=O)cc2)cc1[N+](=O)[O-],57% (active)
6,Cc1cc(C)c2oc(-c3ccc(NC(=O)c4cccnc4)cc3O)nc2c1,52% (active)
7,N#C/C(=C/c1ccc(-c2ccccc2[N+](=O)[O-])o1)C(=O)NCc1ccccc1,27% (inactive)
8,O=C(Nc1ccc2oc(-c3cccc(F)c3)nc2c1)c1sc2ccccc2c1Cl,52% (active)
9,O=C(c1nn2c(C(F)(F)F)cc(-c3ccc(F)cc3)nc2c1Cl)N1CCOCC1,3% (inactive)
10,CC(C)(C)C1CCC(C(=O)N/N=C/c2ccc(Cl)s2)CC1 (stereo not drawn),5% (inactive)
11,CCCOC(=O)C1=C(C)NC2=C(C(=O)CC(c3ccccc3)C2)C1c1ccccc1Br (stereo not drawn),58% (active)
12,CCN(CC)c1nc(-c2ccccc2)c2cc(Cl)ccc2n1,12% (inactive)
13,COc1ccc(OCC(=O)Nc2ccc(-c3nc4cc(C)ccc4o3)cc2)cc1,19% (inactive)
14,CCOc1ccc2ccc(OCC)c(/C=C3/C(=O)NC(=O)N(Cc4ccco4)C3=O)c2c1,26% (inactive)
15,O=C(Nc1ccc(I)cn1)C12CC3CC(CC(C3)C1)C2,7% (inactive)
16,CC1=NN(c2ccccc2)C(=O)/C1=C\c1ccc(-c2cc([N+](=O)[O-])ccc2O)o1,30% (inactive)
17,CCC(C)c1ccc(NC(=O)Cc2ccccc2OC)cc1 (stereo not drawn),52% (active)
18,CCOc1ccc(C(=O)NC(=S)Nc2ccccn2)cc1Cl,12% (inactive)
19,CC(=O)c1cccc(NC(=O)c2ccc(OC3CSC3)cc2)c1,8% (inactive)
20,CCOc1ccc(C(=O)NC(=S)Nc2ccc(Cl)cn2)cc1Cl,60% (active)
21,CCOc1ccc(N2C(=O)NC(=O)/C(=C\c3ccc(Br)o3)C2=O)cc1,1% (inactive)
22,COc1ccc(OCC(=O)Nc2ccc3oc(-c4cccc(I)c4)nc3c2)cc1,53% (active)
23,O=c1[nH]n(-c2ccccc2)c(O)c1/C=C1\C=Nc2ccccc21,10% (inactive)
24,N#C/C(=C\c1ccc(OC(=O)c2ccco2)cc1)C(=O)Nc1ccccc1Br,50% (active)
25,CC(=C\c1ccccc1)/C=C1/SC(=Nc2ccc(F)cc2)NC1=O,13% (inactive)
26,CCOC(=O)CNC(=O)c1cc(C(=O)OC)cc([N+](=O)[O-])c1,52% (active)

row,Compound,inhibition
1,Cc1ccc(-c2nc3cc(NC(=O)c4sc5ccccc5c4Cl)ccc3o2)cc1,20% (inactive)
2,CCOC(=O)C1=C(C)N=c2s/c(=C\c3ccc(-c4ccc(Cl)cc4)o3)c(=O)n2C1c1ccc(OC)cc1OC (stereo not drawn),51% (active)
3,CCOc1ccccc1NC(=O)CSCc1ccc(Cl)cc1Cl,48% (inactive)
4,CC(C)=NNC(=O)Sc1cc(O)c(Cl)cc1O,66% (active)
5,COC(=O)C1=C(C(=O)OC)SC(=C2C(=S)C(C)(C)Nc3ccc(C)cc32)S1,28% (inactive)
6,C=C(C)C(C)(C#CCN1CCOCC1)OC(C)=O (stereo not drawn),56% (active)
7,CCOc1ccc(/C=C2\SC(=NCc3ccccc3)N(Cc3ccccc3)C2=O)cc1,0% (inactive)
8,CCOC(=O)c1c(NC(=S)Nc2ccccc2)sc2c1CCCCC2,28% (inactive)
9,COC(=O)c1c(N)sc(C(=O)Nc2ccc(C)cc2)c1C,0% (inactive)
10,Cc1ccc(S(=O)(=O)/N=C2/C=C(Sc3nnnn3-c3ccccc3)C(=O)c3ccccc32)cc1,43% (inactive)
11,Cc1ccc(-c2noc(-c3cccc(I)c3)n2)cc1,7% (inactive)
12,CCc1ccc2oc(-c3ccc(C)c(NC(=O)COc4ccc(Cl)cc4)c3)nc2c1,52% (active)
13,Cc1ccccc1OCC(=O)Nc1ccc(O)c(-c2nc3ccccc3s2)c1,14% (inactive)
14,CC(=O)c1cccc(NC(=O)C2CCCCC2)c1,0% (inactive)
15,COc1cc(/C=C2\C(=O)N(c3ccc(S(N)(=O)=O)cc3)N=C2C)cc(Br)c1OCc1ccccc1,16% (inactive)
16,COc1cccc(C(=O)NNC(=O)C2CCCO2)c1 (stereo not drawn),4% (inactive)
17,Nc1cccc(-c2nnc(-c3ccccc3)o2)c1,3% (inactive)
18,Cc1ccc(NC(=O)/C=C/c2ccc(Cl)cc2)cc1,8% (inactive)
19,Cc1ccc(-c2nc3cc(Cl)ccc3o2)cc1NC(=O)Cc1ccccc1,55% (active)
20,O=C(O)c1ccc(Nc2ccnc3cc(Cl)ccc23)cc1,3% (inactive)
21,O=C(Nc1cc(Cl)cc(Cl)c1)c1ccc(-c2ccccc2[N+](=O)[O-])o1,59% (active)
22,CCNC(=O)c1c(O)c2ccccc2n(C)c1=O,1% (inactive)
23,COc1ccc(C(=O)NC(=S)Nc2ccc3oc(-c4ccccc4Cl)nc3c2)cc1Cl,53% (active)
24,Cc1ccc(NC(=O)c2c(NC(=O)C(F)(F)F)sc3c2CCC3)c(C)c1,13% (inactive)
25,COc1cc(/C=C2\SC(=S)NC2=O)cc(Br)c1OC(C)=O,4% (inactive)
26,O=C(CSc1nnc(-c2ccccc2)n1-c1ccccc1)N/N=C/C=C/c1ccccc1,15% (inactive)

row,Compound,inhibition
1,O=C(Cc1ccc(Cl)cc1)Nc1ccc2oc(-c3ccccc3Cl)nc2c1,54% (active)
2,O=C1C(Cl)=CC(=NS(=O)(=O)c2ccc(Cl)cc2)C=C1Cl,28% (inactive)
3,CS(=O)(=O)N(CC(=O)NCCSCc1ccc(Cl)cc1)c1ccc(Cl)cc1,55% (active)
4,Cc1ccc(S(=O)(=O)Oc2ccc(/C=C3\SC(=S)NC3=O)cc2)cc1,29% (inactive)
5,COc1cc(/C=C2\SC(=S)N(NC(=O)c3ccc(O)c(OC)c3)C2=O)ccc1O,34% (inactive)
6,Cn1c(=O)c2c(nc(Sc3nc4ccccc4n3Cc3ccccc3)n2C)n(C)c1=O,0% (inactive)
7,COc1cccc(C(=O)Nc2ccc(O)c(-c3nc4cc(C)ccc4o3)c2)c1,5% (inactive)
8,CCOC(=O)C1=C(C)N=c2s/c(=C\c3ccc(OCc4cccc5ccccc45)c(OCC)c3)c(=O)n2C1c1ccc(OC)c(OC)c1 (stereo not drawn),0% (inactive)
9,CCOC(=O)c1c(NC(=O)COc2ccc(Cl)cc2C)sc(C(N)=O)c1C,12% (inactive)
10,CC1=CC(C)(C)N(C(=O)CSc2nc3ccccc3s2)c2cc(C)ccc21,20% (inactive)
11,Cc1cc(C)c2nc3s/c(=C\c4cccc([N+](=O)[O-])c4)c(=O)n3c2c1,10% (inactive)
12,O=C(Nc1ccc(I)cc1Cl)c1ccccc1Cl,37% (inactive)
13,O=C(Cn1c(NCCCO)nc2ccccc21)c1ccc(Br)s1,11% (inactive)
14,CN1C(=O)S/C(=C/c2ccc(OCc3ccccc3C#N)c(Br)c2)C1=O,39% (inactive)
15,CN1C(=O)S/C(=C/c2cccn2-c2ccc(Cl)cc2)C1=O,44% (inactive)
16,Cc1ccc(/C=C2\C(=O)NC(=S)N(c3ccc(Br)cc3)C2=O)o1,32% (inactive)
17,COc1ccc(C(=O)Nc2ccc(Cc3ccc(NC(=O)c4ccc(OC)cc4)cc3)cc2)cc1,52% (active)
18,Cc1ccc(C2(C)N(O)C(C)C(c3ccccc3)=[N+]2[O-])cc1 (stereo not drawn),0% (inactive)
19,CCOC(=O)C1=C(C)NC2=C(C(=O)CC(c3ccc(OC)cc3)C2)C1c1ccc(O)cc1 (stereo not drawn),11% (inactive)
20,COc1ccc(-c2cc(C(F)(F)F)n3nc(C(=O)NC(C)C)c(Cl)c3n2)cc1OC,7% (inactive)
21,Cc1cc(/C=N/O)c(C)n1-c1ccc(N(C)C)cc1,11% (inactive)
22,Cn1c(-c2ccccn2)nc2ccccc21,2% (inactive)
23,COc1cc(C=O)ccc1OCCOc1ccc(Cl)cc1,7% (inactive)
24,Cc1ccc(N(CC(=O)NC2CCCC2)S(=O)(=O)c2ccc(F)cc2)cc1,5% (inactive)
25,Cc1cccc(C2(c3cccc(C)c3)CC2C(=O)Nc2cc([N+](=O)[O-])ccc2O)c1 (stereo not drawn),30% (inactive)
26,Cc1ccc(C)n1-c1cccc2cccnc12,67% (active)

row,Compound,inhibition
1,CC(=O)OCCN1C(=O)c2ccc(Oc3cccc(Oc4ccc5c(c4)C(=O)N(CCOC(C)=O)C5=O)c3)cc2C1=O,10% (inactive)
2,COc1ccc(/C=C2\SC(=NCc3ccccc3)N(Cc3ccccc3)C2=O)cc1C(=O)O,23% (inactive)
3,COc1ccc(OC)c(NC(=O)CN(c2ccc(C(C)C)cc2)S(=O)(=O)c2ccccc2)c1,8% (inactive)
4,CCOc1ccc2ccccc2c1/C=C(\C#N)C(=O)NCc1ccco1,24% (inactive)
5,COc1ccc(C2(CNS(=O)(=O)c3ccccc3)CCCC2)cc1OC,0% (inactive)
6,Cc1ccc(N(CC(=O)NCCOc2ccc(F)cc2)S(=O)(=O)c2ccccc2)cc1C,5% (inactive)
7,COc1ccc(C(NC(=O)c2ccco2)c2ccc(OC)c(OC)c2)cc1 (stereo not drawn),23% (inactive)
8,COc1cc(/C=C2\SC(=S)NC2=O)cc(Cl)c1OCCOc1ccccc1Cl,26% (inactive)
9,COc1ccc(OC)c(/C=C/C(=O)c2c(-c3ccccc3)c3cc(Cl)ccc3[nH]c2=O)c1,50% (active)
10,COc1cc(/C=N/Nc2nc(N3CCOCC3)nc(N3CCOCC3)n2)cc(OC)c1,5% (inactive)
11,O=C(Nc1ccc2nn(-c3ccccc3)nc2c1)c1ccc(Cl)c([N+](=O)[O-])c1,21% (inactive)
12,Cc1ccc(S(=O)(=O)N/N=C/c2ccc(C(=O)O)cc2)cc1,0% (inactive)
13,Cc1ccc(NC(=S)NC(=O)c2ccccc2Cl)cc1C,11% (inactive)
14,O=C(NCc1ccco1)c1ccc(-c2cc(Cl)ccc2Cl)o1,31% (inactive)
15,O=[N+]([O-])c1ccc(OCCCN2CCCCC2)cc1,0% (inactive)
16,COC(=O)C1=C(C)N(Cc2ccccc2)C(=O)/C1=C\c1c(Cl)cccc1Cl,47% (inactive)
17,CCOc1cc(C2C(C(=O)OCc3ccc(OC)cc3)=C(C)NC3=C2C(=O)CCC3)cc(Cl)c1O (stereo not drawn),2% (inactive)
18,COc1ccc(N=CC2=C(O)CC(c3ccccc3)CC2=O)cc1OC (stereo not drawn),0% (inactive)
19,O=C(c1cccs1)N1CCN(c2ccc([N+](=O)[O-])cc2)CC1,4% (inactive)
20,Cc1cc(C)n(C(=O)C(C)N2C(=O)c3ccccc3C2=O)n1 (stereo not drawn),43% (inactive)
21,COc1ccc(Nc2ccc(N)cc2)cc1,19% (inactive)
22,O=C(Nc1cccc(Cl)c1Cl)c1ccc(-c2cccc(Cl)c2)o1,37% (inactive)
23,C=CCOc1ccc(/C=C2/C(=O)NC(=O)N(c3ccccc3F)C2=O)cc1,7% (inactive)
24,CC1=C(C(=O)OCCc2ccccc2)C(c2ccc(Cl)c([N+](=O)[O-])c2)C2=C(CCCC2=O)N1 (stereo not drawn),2% (inactive)
25,CCOc1ccc(N2C(=O)/C(=C/c3ccc(OCc4cccc(C(=O)O)c4)cc3)C(=O)NC2=S)cc1,5% (inactive)
